# Laboratory results from PubChem BioAssay AID1851 (National Center for Advancing Translational Sciences (NCATS), 2009).
# The whole screen tested about 16,000 compounds, of which about 5,800 (36%) were called active. Another 23% or so got no clear call; they are omitted. This is one part of the list. Values without a mark were called inactive. Calls come from the whole dose curve; as a rule, active = well fitted curve in the direction sought with a large enough effect; inconclusive = small, poorly fitted or top-dose-only effect, or effect the other way; inactive = no such curve, though single readings can be large or run the other way.
# Molecular target: Cytochrome P450 2C19 (Homo sapiens) (UniProt P33261)
# Sequence (P33261 whole entry, looked up): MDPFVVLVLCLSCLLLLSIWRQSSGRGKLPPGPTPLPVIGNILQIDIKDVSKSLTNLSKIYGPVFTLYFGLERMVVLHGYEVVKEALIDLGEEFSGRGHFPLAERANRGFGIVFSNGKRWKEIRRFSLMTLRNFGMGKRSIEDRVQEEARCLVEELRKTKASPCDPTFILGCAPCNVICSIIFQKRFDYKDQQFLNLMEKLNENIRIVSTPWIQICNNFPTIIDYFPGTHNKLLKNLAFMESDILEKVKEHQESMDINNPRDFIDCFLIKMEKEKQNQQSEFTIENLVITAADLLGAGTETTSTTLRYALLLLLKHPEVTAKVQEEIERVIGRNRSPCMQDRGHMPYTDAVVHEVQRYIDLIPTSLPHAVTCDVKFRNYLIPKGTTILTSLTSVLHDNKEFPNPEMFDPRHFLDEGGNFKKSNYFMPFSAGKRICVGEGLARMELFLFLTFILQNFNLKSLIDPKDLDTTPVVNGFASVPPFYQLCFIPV
# Assay: Cytochrome panel assay with activity outcomes
# Settings: recombinant CYP, pro-luciferin dealkylation, luminescence, p450-cyp2c19; series mostly up to 57.1 µM; activity, negative = inhibition: at the top concentration
# % is set by controls: 0 for no effect and ±100 for the full control effect.
SMILES,AC50,"activity, negative = inhibition"
CC(C)Oc1ccc2c(=O)c3cc(C(=O)O)ccc3oc2c1,–,-30.5% (inactive)
C#CCCCO/N=C1/C[C@@H](O)[C@@H](O)[C@@H]2[C@H]3C(=O)N(c4ccc(F)cc4F)C(=O)[C@@H]3CC[C@H]12,–,14.9% [at 11.4 µM]
CC(C)(C)N1C(=O)[C@@H]2[C@H]3C(=CC[C@H]2C1=O)C(=O)[C@H]1O[C@H]1[C@H]3O,–,18.8% [at 11.4 µM]
COc1ccc(CNc2ccnc(-c3ccccc3CN(C)C)n2)c(OC)c1,–,40.8% (inactive)
Cc1cccc(NC(=S)NNC(=O)c2csc3c2CCCC3)c1,10 µM (active),–
CCOc1ccc(NC(=O)N2CCC(c3ccc(C)cc3)C2)cc1 (configuration not stated),–,-27.1% (inactive)
C=CCn1c(SCC(=O)N2CCc3ccccc3C2)nc2ccccc2c1=O,1.58 µM (active),–
CN1C(=O)/C(=C\c2ccccc2)Sc2ccc(C(=O)N3CCN(c4ccccn4)CC3)cc21,3.98 µM (active),–
O=C(NC1(C(F)(F)F)C(=O)Nc2c1c(=O)[nH]c(=O)n2-c1ccc(F)cc1)c1cccnc1 (configuration not stated),–,-21.4% (inactive)
Nc1nc(-c2ccccc2)c(-c2ccccc2)s1,8.91 µM (active),–
N#C/C(=C\c1cccs1)C(=O)NCC1CCCO1 (configuration not stated),–,-16.4% (inactive)
FC(F)(F)c1cc(CN2CCC3(CCNCC3)CC2)cc(C(F)(F)F)c1,–,0.261% (inactive)
c1ccc2sc(SCN(C3CCCCC3)C3CCCCC3)nc2c1,–,-38.6% [at 11.4 µM]
Cc1cc(OCC(F)(F)C(F)(F)C(F)(F)C(F)(F)C(F)(F)C(F)F)nc(N)n1,3.16 µM (active),–
Cc1sc(NC(=O)/C=C/c2ccc(C(C)C)cc2)c(C#N)c1C,–,-24.8% (inactive)
CCOc1cc(/C=C2/NC(=O)N(CC(=O)Nc3cccc(C)c3)C2=O)ccc1OC,–,27.2% (inactive)
CC(C)C(=O)C(C)(C)CCc1ccccn1,–,-41.1% [at 11.4 µM]
C=C(C)c1cccc(C(C)(C)NC(=O)Nc2cc(C)ccc2OC)c1,3.98 µM (active),–
CCOc1ccc(N(CCC#N)S(=O)(=O)c2ccc(OC)cc2)cc1,3.55 µM (active),–
Cc1ccc(SCc2ccc(C(=O)Nc3cc([N+](=O)[O-])ccc3C)cc2)cc1,–,-29.8% (inactive)
Cc1ccc(-c2csc(C(C#N)=C3CCCC3)n2)cc1,2.24 µM (active),–
CCOC(=O)Cc1csc(NC(=O)c2ccc(S(=O)(=O)N3CCCCC3)cc2)n1,14.1 µM (active),–
CCCS(=O)(=O)N1CCCC(C(=O)NCCN2CCOCC2)C1 (configuration not stated),–,14.8% (inactive)
CCN(CC)S(=O)(=O)c1cccc(C(=O)N[C@H](C(=O)OCC(=O)NC(=O)NC)C(C)C)c1,7.94 µM (active),–

SMILES,AC50,"activity, negative = inhibition"
CN1CCN(CCCBr)CC1,–,39.1% [at 11.4 µM]
CC(/C=C/c1ccccc1)=N/NC(=O)CNC(=O)c1ccc2c(c1)OCO2,–,-24.7% (inactive)
CO/N=C\[C@@H](OC)[C@H](C)/C=C\CC(=O)OC,–,-12.9% [at 11.4 µM]
COc1ccc(NC(=O)N2CCCC3(CCN(C(=O)c4c(C)noc4C)CC3)C2)cc1,inactive,–
O=C(c1cnccn1)N1CCC[C@@]2(CCN(Cc3ccncc3)C2)C1,10 µM (active),–
CN(C)Cc1ccccc1-c1cncnc1NCc1cccs1,–,-4.64% (inactive)
COc1ccc(N2CCN(C(=S)Nc3cc(C)cc(C)c3)CC2)cc1,–,-17.2% (inactive)
Cc1ccc(CN2C(=O)CCC2C(=O)NCc2cccnc2)cc1 (configuration not stated),22.4 µM (active),–
N#CCCn1c(=O)c(CCc2ccccc2)nc2cnc(Oc3cccc(Cl)c3)nc21,6.31 µM (active),–
O=C(CCCc1ccccc1)N1CCN(c2ccc([N+](=O)[O-])cc2)CC1,8.91 µM (active),–
CN1CCN(CC(O)c2ccccc2)CC1 (configuration not stated),–,-12.4% (inactive)
O=C(O)C1CCC(=O)N(C2CC2)C1c1ccccc1 (configuration not stated),inactive,–
c1ccc(Oc2cc(-c3ccccc3)ncn2)cc1,2.51 µM (active),–
O=C(O)CNCCc1ccccc1,–,4.74% [at 11.4 µM]
CCOC(=O)CSCC(NC(=O)OC(C)(C)C)C(=O)OCC (configuration not stated),10 µM (active),–
CCC(C)NC(=O)C1c2cc(OC)c(OC)cc2C(=O)N(C)C1c1cccs1 (configuration not stated),–,-15% (inactive)
Cc1nc(SC(C(=O)c2ccccc2)c2ccccc2)n[nH]1 (configuration not stated),2.51 µM (active),–
O=c1[nH]n(-c2cccc3cccnc23)c(=O)c2ccccc12,11.2 µM (active),–
O=C(Nc1cccc2ncccc12)c1ccc(-c2ccc(Br)cc2)o1,4.47 µM (active),–
COc1ncc2nc(-c3cn(C)c4ccccc34)c(=O)n(CCC#N)c2n1,–,4.22% (inactive)
O=C1C2=CC[C@@H]3C(=O)N(c4ccc(F)cc4F)C(=O)[C@H]3[C@H]2[C@H](O)[C@H]2O[C@H]12,–,-24% [at 11.4 µM]
C[C@H]1[C@H](C)OC(=O)C[C@H](O)C[C@H](O)C[C@H](O)CC[C@H](O)[C@H](O)CC(=O)C[C@H](O)[C@H](C(=O)O)[C@H](O)C[C@H](O[C@@H]2O[C@@H](C)[C@H](O)[C@@H](N)[C@@H]2O)C=CC=CC=CC=CCCC=CC=C[C@@](C)(O)[C@H]1O,–,33.3% [at 11.4 µM] (inactive)
S[C@@H]1CCCN(Cc2ccccc2)C1,3.16 µM (active),–
